The subject of one test is CRL-7250. The experiment in a line: Cytotoxic Profiling of Annotated Libraries Using Quantitative High-Throughput Screening (AID 1296008). Further: potency means the concentration at half of the fitted maximal effect. On max response: on the % scale 0 is the no-effect control and ±100 the full control effect. To be noted: Five cell lines viability, CellTiter-Glo ATP luminescence, 48-72 h; max response: stronger effect = lower value. The method in brief: (§1)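 Compounds were pin-transferred onto cells and incubated 48 or 72 hr at 37 degree Celsius, 95% humidity. CellTiter-Glo was added, plates sat 10 min at room temperature, then ATP-coupled luminescence was imaged as the viability read-out.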
(In general: In ATP-based viability assays light output follows the ATP content of the culture.)

The subject of a further test is HEK293. Described as above. To be noted: Five cell lines viability, CellTiter-Glo ATP luminescence, 48-72 h; max response: stronger effect = lower value. The method in brief: as §1
Test [1] concerns HaCat. Described as above. To be noted: Five cell lines viability, CellTiter-Glo ATP luminescence, 48-72 h; max response: stronger effect = lower value. The method in brief:
as §1

In a further test the test system is NIH3T3. The description is as above. To be noted: Five cell lines viability, CellTiter-Glo ATP luminescence, 48-72 h; max response: stronger effect = lower value. The method, boiled down: as §1
Test [2] has as its system HACAT. The experiment in a line: qHTS assay to identify novel small-molecules to repurpose for Merkel cell carcinoma treatment (AID 1296009). To be noted: MCC and control cell lines, CellTiter-Glo viability, 72 h; at 44.8 µM (top of the series) unless noted. The method, boiled down:
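Cells exposed to NPC (8-point) and MIPE (11-point) compound dilutions for 72 hr at 37 degree celsius; viability read by CellTiter-Glo luminescence, normalized to no-cell and DMSO in-plate controls.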
Background: Quantitative high-throughput screening tests each substance at several concentrations.

Inconclusive results are not listed. Values without a mark were called inactive. Activity calls are given as the source filed them. The call rests on the fitted dose curve; in most records, active means well fitted inhibition curve with a large enough effect; inconclusive means small, poorly fitted or top-dose-only effect; inactive means flat fitted curve, though single readings scatter.
Further: nearly all actives have a fitted effect of over 60% in size.

In the case of `CCOCCn1c(C2CCN(CCc3ccc(C(C)(C)C(=O)O)cc3)CC2)nc2ccccc21`, the max response with CRL-7250 was -0.215%; in the test on HEK293 it was -1.51%; with NIH3T3 it was -0.532%. Moreover, the molecule was called inactive in the test on HaCat [1] and in the test on HACAT [2].
For the molecule `O=C1c2ccccc2CCc2ccccc21`, the max response in the test on CRL-7250 was 2.21%; in the test with HEK293 it was -2.77%; in the test with NIH3T3, 0.759%. The molecule was called inactive in the test with HaCat [1] and with HACAT [2].
As for `CCOc1ncc(F)c(=O)[nH]1`, the call in the test on CRL-7250, in the test on HaCat [1] and in the test with HACAT [2] was inactive. Also, the max response in the test on HEK293 was -0.0366%; in the test on NIH3T3, -1.34%.
With `COC(=O)CCCCC(CCSS/C(CCO)=C(\C)N(C=O)Cc1cnc(C)nc1N)SC(C)=O` (stereo not given), the outcome in the test on CRL-7250, in the test with HEK293, in the test on HaCat [1], with NIH3T3 and with HACAT [2] was inactive.
`Cc1cc(O)c(C)c(C)c1O`: the molecule was called inactive with CRL-7250, in the test on HEK293, in the test with HaCat [1], in the test with NIH3T3 and in the test with HACAT [2].
On to `CN(C)CCN(Cc1ccsc1)c1ccccn1`, for which the max response was -0.513% in the test with CRL-7250 and -3.25% in the test on HEK293. The molecule was classed as inactive in the test with HaCat [1], in the test with NIH3T3 and in the test on HACAT [2].
Regarding `Nc1cc(C(F)(F)F)ccc1S`, the max response with CRL-7250 is -0.153%; in the test on HEK293, -4.91%. Further, the molecule was called inactive with HaCat [1], in the test on NIH3T3 and with HACAT [2].
Consider `CC(NC(CCc1ccccc1)C(=O)O)C(=O)N1C(=O)N(C)CC1C(=O)O` (stereo not given), for which the values for the max response in the test on CRL-7250 and in the test with NIH3T3 were 1.99% and -5.8%, respectively. Moreover, the molecule was classed as inactive in the test with HEK293, in the test with HaCat [1] and with HACAT [2].
Regarding `CC(=O)N(c1onc(C)c1C)S(=O)(=O)c1ccc(N)cc1`, the max response with CRL-7250 was -16.4%; with HEK293 it was 4.9%; with NIH3T3, -5.11%. The call in the test on HaCat [1] and in the test on HACAT [2] was inactive.
On to `CN1N=C(C(N)=O)CCC1=O`, for which the outcome with CRL-7250, with HEK293, in the test with HaCat [1], with NIH3T3 and in the test on HACAT [2] was inactive.
With `Oc1ccccc1-c1nnco1`, the molecule was called inactive with CRL-7250, with HEK293, in the test with HaCat [1] and in the test with HACAT [2]. For the same molecule, in the test on NIH3T3, the max response was 1.39%.
For the molecule `COc1ccc2c(c1)CCCC2=O`, the max response was -5.59% with CRL-7250 and -10.4% with HEK293. Also, the call in the test on HaCat [1], in the test on NIH3T3 and in the test on HACAT [2] was inactive.
With `CC(C)(C)CC(=O)OCC(=O)[C@@]1(O)CC[C@H]2[C@@H]3CCC4=CC(=O)C=C[C@]4(C)[C@H]3[C@@H](O)C[C@@]21C`, the max response was -1.84% with CRL-7250 and -9.28% with NIH3T3. Further, the Potency with HEK293 was 15 µM (active). Moreover, the molecule was called inactive in the test with HaCat [1] and in the test on HACAT [2].
For the molecule `NS(=O)(=O)c1ccc(N2CCCCS2(=O)=O)cc1`, in the test on CRL-7250, the max response was -11.1%. In addition, the result in the test on HEK293, in the test with HaCat [1], with NIH3T3 and in the test on HACAT [2] was inactive.
As for `CCN(CC)CC(=O)Oc1ccc(NC(C)=O)cc1`, the max response with CRL-7250 was -7.74%. The molecule was called inactive in the test on HEK293, with HaCat [1], in the test with NIH3T3 and in the test on HACAT [2].
On to `O=C1CCCc2c(O)cccc21`, for which the max response was -3.71% in the test on CRL-7250, -4.98% in the test on HEK293 and -15.1% with NIH3T3. In addition, the molecule was called inactive in the test with HaCat [1] and in the test with HACAT [2].
`Cc1ccc(-c2ccccc2C#N)cc1`: the max response is 2.16% in the test with CRL-7250 and 3.01% in the test on NIH3T3. Moreover, the result in the test with HEK293, with HaCat [1] and with HACAT [2] was inactive.
For `O=C(CCOCCOCCOCCOCCC(=O)Nc1c(I)cc(I)c(C(=O)O)c1I)Nc1c(I)cc(I)c(C(=O)O)c1I`, the max response in the test on CRL-7250 is -8.36%; with NIH3T3, 0.931%. The result in the test on HEK293, in the test on HaCat [1] and in the test on HACAT [2] was inactive.
Regarding `CC(C)C(=O)Nc1cccc(C(F)(F)F)c1`, the max response was 3.59% in the test on CRL-7250, 3.73% in the test on HEK293 and 2.63% in the test with NIH3T3. Further, the molecule was classed as inactive in the test on HaCat [1] and in the test with HACAT [2].
Turning to `CC(=O)c1ccc(O)c(C(N)=O)c1`, the max response with CRL-7250 is 1.65%. Also, the call in the test with HEK293, in the test with HaCat [1], in the test with NIH3T3 and in the test on HACAT [2] was inactive.
As for `COC(=O)c1cc(S(N)(=O)=O)ccc1OC`, the figures for the max response in the test with CRL-7250 and in the test on HEK293 were -27.4% and 4.21%, respectively. The outcome in the test with HaCat [1], in the test on NIH3T3 and with HACAT [2] was inactive.
For the molecule `C/C(=N/NC(=O)c1ccncc1)C(=O)O`, the values for the max response with CRL-7250, with HEK293 and with NIH3T3 were 0.746%, 2.14% and 0.247%, respectively. Besides, the molecule was called inactive with HaCat [1] and in the test on HACAT [2].
In the case of `N#CC1(c2ccc(F)cc2)CCC(=O)CC1`, the max response in the test on CRL-7250 was -2.26%; in the test on HEK293 it was -11.6%. For the same molecule, the molecule was classed as inactive in the test on HaCat [1], with NIH3T3 and in the test on HACAT [2].
Take `O=C1CC2(CCCC2)CC(=O)N1`: the max response with CRL-7250 was -7.34%; in the test on HEK293, 4.63%. Also, the call in the test on HaCat [1], in the test on NIH3T3 and with HACAT [2] was inactive.
In the case of `Cc1cc(CCCOc2c(C)cc(-c3noc(C(F)(F)F)n3)cc2C)on1`, the molecule was called inactive with CRL-7250, in the test with HaCat [1], in the test with NIH3T3 and in the test with HACAT [2]. Further, the max response in the test on HEK293 was -24.5%.
Turning to `O=C(O)c1ccc(OCCN2CCCCC2)cc1`, the max response in the test with CRL-7250 was 4.52%; in the test on HEK293, -3.98%; in the test with NIH3T3, 1.34%. Moreover, the molecule was called inactive with HaCat [1] and with HACAT [2].
Consider `COc1ccc(/C(C)=C/C(=O)O)c(OC)c1`, for which the max response in the test with CRL-7250 was 0.36%. For the same molecule, the call in the test with HEK293, in the test on HaCat [1], in the test on NIH3T3 and in the test with HACAT [2] was inactive.
For the molecule `O=c1[nH]c2ccccc2c(=O)n1CCCl`, the max response with CRL-7250 is -4.5%; in the test with HEK293, -6.35%. The molecule was called inactive in the test with HaCat [1], in the test with NIH3T3 and with HACAT [2].
Regarding `CCCCC(CC)CNC(=O)CC(C)OC(=O)CCC(=O)O` (stereo not given), the max response is -4.08% in the test with CRL-7250, 1.54% in the test on HEK293 and -1.58% with NIH3T3. The call in the test on HaCat [1] and in the test with HACAT [2] was inactive.
Consider `O=C1CC(c2ccc(Cl)cc2)CC(=O)N1`, for which the molecule was called inactive with CRL-7250, in the test with HEK293, in the test on HaCat [1] and with HACAT [2]. Also, the max response with NIH3T3 is -1.3%.
Turning to `COc1ccc2cc(C=O)ccc2c1`, the max response in the test with CRL-7250 is 3.03%; with HEK293 it was 0.484%; in the test on NIH3T3, 2.35%. The result in the test on HaCat [1] and in the test on HACAT [2] was inactive.
For the molecule `O=C(c1ccco1)N1CCNCC1`, the values for the max response in the test with CRL-7250 and in the test with NIH3T3 were -10.9% and 4.52%, respectively. Further, the call in the test on HEK293, in the test on HaCat [1] and in the test with HACAT [2] was inactive.
Consider `C[C@H]1C[C@@H]2[C@H]([C@@H](O)C[C@@]3(C)[C@H]2CC[C@]3(O)C(=O)CO)[C@@]2(C)C=CC(=O)C=C12`, for which the max response was -5.61% with CRL-7250 and 0.285% in the test with NIH3T3. Further, the call in the test with HEK293, with HaCat [1] and in the test on HACAT [2] was inactive.
As to `Cc1coc2ccccc2c1=O`, the max response is -0.524% in the test on CRL-7250 and 3.92% with HEK293. Moreover, the call in the test with HaCat [1], in the test on NIH3T3 and in the test with HACAT [2] was inactive.
Take `CC(CC(C#N)(c1ccccc1)C(C)C)N(C)C` (stereo not given): the max response in the test on CRL-7250 is -3.29%. For the same molecule, the call in the test with HEK293, in the test on HaCat [1], in the test on NIH3T3 and in the test with HACAT [2] was inactive.
As for `Nc1c(I)cc(I)c(C(=O)N(CCC(=O)O)c2ccccc2)c1I`, the max response was 1.19% in the test on CRL-7250, -0.316% in the test on HEK293 and 0.521% with NIH3T3. Moreover, the result in the test on HaCat [1] and in the test on HACAT [2] was inactive.
With `Cc1ccc2ccc(Cl)cc2n1`, the molecule was called inactive with CRL-7250, in the test on HEK293, with HaCat [1] and with HACAT [2]. Moreover, the max response in the test on NIH3T3 is 3.19%.
Take `Cc1ccc(C(C)OC(=O)C2(C)CCC(C(=O)O)C2(C)C)cc1` (stereo not given): the max response with CRL-7250 was 3.77%. Moreover, the call with HEK293, in the test on HaCat [1], with NIH3T3 and in the test with HACAT [2] was inactive.
In the case of `Cc1onc(-c2ccccc2)c1C(=O)Cl`, the values for the max response with CRL-7250, with HEK293 and in the test on NIH3T3 were -2.71%, 0.397% and 4.1%, respectively. Moreover, the outcome in the test on HaCat [1] and with HACAT [2] was inactive.
As for `Cc1c(N)cccc1C(F)(F)F`, the call in the test on CRL-7250, in the test with HEK293, with HaCat [1] and with HACAT [2] was inactive. The max response in the test on NIH3T3 was -0.97%.

Source of the values: PubChem BioAssay (NCATS).
